This is a sample that favours compounds with a hit; in the whole collection about 4% have one here.
GRP78 ERSR act: inducers of ER stress response in human glioma cells; U87-MG GRP78 promoter luciferase reporter, 16 h; Potency, µM, inactives show at the highest dose activation, actives largely listed as activators; 420,000 tested, 0.02% active; active = well fitted activation curve with a large enough effect; also: potency is read from the fitted curve at half-maximal effect; series mostly up to about 76 µM; % of control where 0% means no effect; nearly all actives have a fitted effect of over 35% in size
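Stably transfected U87-MG glioma cells carrying a GRP78-based luciferase sensor; 16 h compound incubation. Luminescence end-point read 10 min after Bright-Glo addition at room temperature.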
D1 PAM: enhances dopamine response at the human D1 receptor; 360,000 tested, 0.036% active; HEK293 TREx D1 cells, calcium flux, dopamine EC20 potentiation; potentiation, % at 10 µM; AID 504651; P21728; in the data active = potentiation above about 30%; also: 0% is about no effect
Target sequence (P21728 whole entry, looked up): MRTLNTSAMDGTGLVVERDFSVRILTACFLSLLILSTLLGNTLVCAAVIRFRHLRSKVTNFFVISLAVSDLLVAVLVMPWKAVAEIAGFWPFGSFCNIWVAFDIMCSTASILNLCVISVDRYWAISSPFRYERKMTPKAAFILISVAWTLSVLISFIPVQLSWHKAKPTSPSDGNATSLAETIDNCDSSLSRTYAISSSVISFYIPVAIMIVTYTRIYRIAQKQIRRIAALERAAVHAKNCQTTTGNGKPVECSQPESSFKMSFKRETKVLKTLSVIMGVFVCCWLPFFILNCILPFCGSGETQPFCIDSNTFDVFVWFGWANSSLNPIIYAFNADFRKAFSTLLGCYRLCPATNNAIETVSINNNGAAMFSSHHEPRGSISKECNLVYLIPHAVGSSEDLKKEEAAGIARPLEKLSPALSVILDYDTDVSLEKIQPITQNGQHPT
TRHR PAM: allosterically enhances the human TRH receptor; P34981; TRHR cells, fluo-8 calcium fluorescence, EC20 TRH enhancement; enhancement, % at 2 µM; 360,000 tested, 0.66% active; AID 493056; in the data active = enhancement above about 30%; also: 0% is about no effect
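TRHR-expressing cells loaded with fluo-8 calcium dye were read kinetically (ex 480/em 530) during compound addition, then stimulated with an EC20 of TRH (10 nM final). Enhancement of the Gq-mediated intracellular calcium response was scored.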
D1 antagonist: human D1 dopamine receptor antagonism; HEK293 TREx D1 cells, calcium flux, dopamine EC80; stronger effect = lower value; activity change, negative = inhibition, % at 10 µM; 360,000 tested, 3.2% active; AID 504652; in the data active = activity change below about -30%; also: % is scaled to controls: 0 for no effect and ±100 for the full control effect
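Tetracycline-induced HEK293 T-REx cells with force-coupled D1 receptor were loaded with a no-wash calcium dye. Compound was added after a 10 s baseline and read kinetically for 180 s; EC80 dopamine was then added and calcium flux followed another 180 s.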
D1 ag: human D1 receptor agonism; 360,000 tested, 1% active; P21728; activation, % at 2 µM; HEK293 T-REx D1 cells, calcium flux, agonist mode; AID 504660; also: 0% is about no effect
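Agonism was scored from calcium flux recorded over 180 s (1 read/s) after pintool compound addition, following a 10-cycle baseline. Cells were inducible force-coupled HEK293 TREx D1, plated overnight at 30 C and loaded with no-wash calcium dye.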
TRHR ag: agonists of human TRH receptor | AID 493084 | P34981 | TRHR cells, calcium flux fluo-8, FDSS agonist mode | 360,000 tested, 0.18% active | activation, % at 2 µM; also: 0% is about no effect
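Agonist-mode FDSS calcium read (Ex 480/Em 530, 1 s cycles) in 1536-well TRHR cells with fluo-8 dye, after 10-cycle baseline and 23 nL compound addition; TRH at EC20 (10 nM final) added afterwards for the enhancer phase.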
Starred values were filed as active, the others as inactive; ? = inconclusive; / = no result given. Rule as the data show it, unless noted: active = activation above about 30%; inactive = the rest.

SMILES	GRP78 ERSR act	D1 PAM	TRHR PAM	D1 antagonist	D1 ag	TRHR ag
COc1ccc(S(=O)(=O)NC(C)C(=O)Nc2cccc(C(C)=O)c2)cc1 (stereo unspecified)	-4%	-3	-2	-43*	1	0
COC(=O)C1=NN(c2ccccc2OC)C2C(=O)N(c3ccccc3OC)C(=O)C12 (stereo unspecified)	0%	5	-1	3	1	1
CN1CCS/C1=C/C=C1/SC(=S)N(Cc2ccccc2)C1=O	2%	-12	-11	-1	55*	26
CC1=CC(C)(C)[N+](C)=CN1c1ccccc1	-3%	-1	-1	-22	2	0
COc1ccc(N2CCN(c3ccc(N4C(=O)COCC4=O)cc3[N+](=O)[O-])CC2)cc1	3%	-10	-2	-31*	9	0
O=C(N/N=C1/C[C@@H](O)[C@@H](O)[C@@H]2[C@@H]3C(=O)N(C4CCCCC4)C(=O)[C@H]3CC[C@H]12)OCc1ccccc1	-3%	/	/	/	/	/
CC(O)(COc1ccccc1)c1ccc2c(c1)CN(Cc1cccn1-c1ccccn1)CCO2 (stereo unspecified)	-3%	/	/	/	/	/
CCNC(=O)CSc1nc(-c2ccc(F)cc2)cs1	4%	-7	-2	-31*	0	0
CCOC(=O)c1cc(-c2ccccc2)n(-c2cccc(C(=O)N(C)c3ccc(C)cc3)c2)c1C	-2%	-6	19	5	3	0
COc1ccc(-c2csc(N(CCCN(C)C)C(=O)c3ccccc3Cl)n2)cc1	-6%	/	/	/	/	/
CC(C)NC(=O)C(=O)NCCC1CCCCN1S(=O)(=O)c1cccs1 (stereo unspecified)	-4%	-6	21	-32*	1	0
CCOc1ccc(CCNC(=O)c2nn(C)c3c2CSc2ccc(C)cc2-3)cc1OCC	-3%	0	1	-12	2	1
CC(C)(C)NS(=O)(=O)c1ccc(/C=C/C(=O)O)cc1	-1%	4	3	-5	1	0
c1ccc(CN2C3=NCCCN3c3ccccc32)cc1	-3%	-2	6	-1	0	0
Cc1c(C(=O)Nc2ccccc2F)cnn1-c1ccccc1	-4%	-1	-5	-1	8	-2
O=C(COc1ccccc1F)N1CCc2ccccc2C1	1%	-1	-1	-58*	1	0
Cc1ccc(NC(=O)N2CCN(c3ccc(Cl)c(Cl)c3)CC2)cc1	/	-3	-2	-30*	16	0
CC(C)C[C@H](NC(=O)[C@H](CCCCN)NC(=O)CNC(=O)[C@H](CC(C)C)NC(=O)[C@@H](N)C(C)C)C(=O)N[C@@H](CO)C(=O)N[C@@H](CCC(N)=O)C(=O)N[C@@H](CCC(=O)O)C(=O)N[C@@H](CC(C)C)C(=O)N[C@@H](Cc1cnc[nH]1)C(=O)N[C@@H](CCCCN)C(=O)N[C@@H](CC(C)C)C(=O)N[C@@H](CCC(N)=O)C(=O)N[C@H](C(=O)N[C@@H](Cc1ccc(O)cc1)C(=O)N1CCC[C@H]1C(=O)N[C@@H](CCCNC(=N)N)C(=O)N[C@H](C(=O)N[C@@H](CC(N)=O)C(=O)N[C@H](C(=O)NCC(=O)N[C@@H](CO)C(=O)NCC(=O)N[C@H](C(=O)N1CCC[C@H]1C(N)=O)[C@@H](C)O)[C@@H](C)O)[C@@H](C)O)[C@@H](C)O	2%	/	/	/	/	/
O=C(O)CCN1CCOCC1	1%	-2	2	-67*	1	0
COCC(=O)Nc1ncc(S(=O)(=O)c2ccc([N+](=O)[O-])cc2)s1	-3%	-4	-1	4	3	2
CCOC(=O)C1C(=O)NC(c2ccccc2)=NC1c1ccc(C(C)C)cc1 (stereo unspecified)	-8%	-3	-8	-34*	0	0
Cc1ccsc1/C=N/NC(=O)C1CC(=O)N(c2ccccc2)C1 (stereo unspecified)	-1%	-7	1	-47*	0	0
CN(C)CCNC(=O)C(=O)NCC(c1cccnc1)N1CCN(c2ccccc2)CC1 (stereo unspecified)	-3%	-4	8	-33*	5	0
COc1cc2oc(=O)ccc2cc1[C@H](O)[C@@H](O)C(C)(C)O	-5%	-1	39*	14	-1	0
c1ccc2c(c1)nc1n2C2(N3CCOCC3)CCCC2C1N1CCOCC1 (stereo unspecified)	-3%	2	5	0	47*	15
SMILES	GRP78 ERSR act	D1 PAM	TRHR PAM	D1 antagonist	D1 ag	TRHR ag
O=C(Nc1ccc(NC(=O)c2ccccc2Br)cc1)c1ccccc1	2%	-3	-2	-16	4	1
Cc1ccc2c(CC(=O)N3CCN(S(=O)(=O)c4ccccc4)CC3)coc2c1	2%	1	-3	-28	4	0
CC(NCc1ccc(S(N)(=O)=O)cc1)C(=O)Nc1ccc([N+](=O)[O-])cc1Cl (stereo unspecified)	-4%	-6	-15	-30*	3	0
Cn1c(=O)c2nc3ccc(NC(=O)C(F)(F)F)cc3nc2n(C)c1=O	0%	3	-1	3	11	7
CCN(CC)c1ccc(C=C(c2nnnn2-c2ccc(C)cc2)c2nnnn2-c2ccc(C)cc2)cc1	-3%	2	3	5	32*	5
COc1ccc(OC)c(S(=O)(=O)CC(O)COc2ccccc2Cl)c1 (stereo unspecified)	0%	3	0	1	7	-1
C/C(=N/NC(=O)c1ccco1)c1ccc(Br)s1	5%	-8	0	-31*	1	-1
Cc1nc2c(c(=O)[nH]1)CSCC2	1%	/	/	/	/	/
COc1cc(=O)n2c(c1C(=O)NC(C)c1ccco1)CCN(Cc1ccccc1Cl)CC2 (stereo unspecified)	-3%	/	/	/	/	/
C#CCOc1ccc(/C=C2/C(=O)ON=C2C)cc1Cl	3%	-2	15	4	3	0
CCC(Sc1nncn2c1cc1occc12)C(=O)Nc1ccc(C)c(Cl)c1 (stereo unspecified)	-5%	5	-5	11	1	1
CCCn1c(=O)c(C(=O)Nc2cccc(C)n2)c(O)c2ccccc21	9%	4	9	14	4	1
C=C(C)C(O)/C=C/c1cccc(OC)c1 (stereo unspecified)	4%	/	/	/	/	/
Cc1cccc(C)c1NC(=O)CCS(=O)(=O)c1ccc2c(c1)n(C)c(=O)c(=O)n2C	/	-5	-6	-36*	3	1
COCCN(Cc1ccccc1)C(=S)Nc1ccc(Cl)cc1	-4%	-10	-8	-36*	4	0
Cc1cccc(CN(C(=S)Nc2c(C)cccc2C)c2cccnc2)c1	-2%	-6	-5	-33*	7	-1
CCCOc1ccc(C(=O)NNC(=S)NC(=O)c2ccco2)cc1	?	-4	-3	-33*	186*	23
Cc1cc(C)c2nc(NC(=O)C3CC(=O)N(Cc4ccco4)C3)sc2c1 (stereo unspecified)	-1%	-10	1	-13	5	0
O=C1OC(CO)CN1Cc1ccccc1 (stereo unspecified)	-3%	4	0	-40*	0	0
Cn1c2ccccc2c2nnc(SCCOc3ccccc3)nc21	-1%	/	/	/	/	/
CSC1=NSC2=NC(=O)/C(=C/c3coc4ccccc4c3=O)C(=N)N12	-2%	0	14	-4	275*	78*
Cc1cc(C)n(-c2ccc(C(=O)N3CCN(S(=O)(=O)c4ccc(C(C)C)cc4)CC3)cc2)n1	-2%	-5	4	-14	1	1
CCN(CC)CCC(c1ccc(OC)cc1)c1c(O)cc(OC)cc1OC (stereo unspecified)	-5%	-10	-3	-32*	8	0
